NPC1 prom act – qHTS Assay for NPC1 Promoter Activators. Huh7 NPC1 promoter luciferase reporter, 24 h. Potency, µM (highest dose often 9.22 µM), for the others: top-dose activation, most hits filed as activators. hit rate 2.4% among 320,000. AID 485313, 2010; also: % of control where 0% means no effect; nearly all actives have a fitted effect of over 60% in size
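Luciferase expression driven by the NPC1 promoter was measured in stably transfected Huh7 cells after a 24 h compound incubation, using a luciferase reagent and a luminescence read.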
Rab9 prom act – qHTS Assay for Rab9 Promoter Activators. Potency, µM (top dose mostly 9.22 µM), inactives show at the highest dose activation, negative = inhibition, usual class: activators. hit rate 2.8% among 320,000. Huh7 Rab9 promoter-luciferase reporter, luminescence, 24 h; also: % of control where 0% means no effect; nearly all actives have a fitted effect of over 60% in size
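Rab9 promoter-driven luciferase in stably transfected Huh7 cells; 1500 cells/well rested 2 h, exposed to compound in DMSO for 24 h at 37 °C, 5% CO2. Luminescence read 10 min after adding luciferase reagent at ambient temperature.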
ELG1 genotox – qHTS screen for small molecules that induce genotoxicity in human embryonic kidney (HEK293T) cells expressing luciferase-tagged ELG1. hit rate 1.3% among 330,000. HEK293T ELG1-luciferase reporter, luminescence, 16 h. Potency, µM (titrated, usually from 46 µM), inactives show top-dose activity change, positive = activation, actives largely listed as activators. AID 504466, 2011; also: % of control where 0% means no effect; nearly all actives have a fitted effect of over 60% in size
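Luminescence read-out: rising ELG1-luciferase signal, reflecting elevated ELG1 protein under genetic stress, flags genotoxic compounds. Cells were treated for 16 hr at 37 °C before ONE-Glo detection.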
FLuc modulator – qHTS profiling assay for firefly luciferase inhibitor/activator using purifed enzyme and Km concentrations of substrates (counterscreen for miR-21 project). purified FLuc, Km substrates, luminescence inhibition. Potency, µM (titrated, usually from 57.5 µM), without a hit: top-dose activity change, negative = inhibition, actives largely listed as inhibitors. hit rate 6.9% among 360,000;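 also: plate controls were vehicle for no effect and reference inhibitor for full effect; nearly all actives have a fitted effect of over 55% in size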
Target sequence (P08659 whole entry, looked up): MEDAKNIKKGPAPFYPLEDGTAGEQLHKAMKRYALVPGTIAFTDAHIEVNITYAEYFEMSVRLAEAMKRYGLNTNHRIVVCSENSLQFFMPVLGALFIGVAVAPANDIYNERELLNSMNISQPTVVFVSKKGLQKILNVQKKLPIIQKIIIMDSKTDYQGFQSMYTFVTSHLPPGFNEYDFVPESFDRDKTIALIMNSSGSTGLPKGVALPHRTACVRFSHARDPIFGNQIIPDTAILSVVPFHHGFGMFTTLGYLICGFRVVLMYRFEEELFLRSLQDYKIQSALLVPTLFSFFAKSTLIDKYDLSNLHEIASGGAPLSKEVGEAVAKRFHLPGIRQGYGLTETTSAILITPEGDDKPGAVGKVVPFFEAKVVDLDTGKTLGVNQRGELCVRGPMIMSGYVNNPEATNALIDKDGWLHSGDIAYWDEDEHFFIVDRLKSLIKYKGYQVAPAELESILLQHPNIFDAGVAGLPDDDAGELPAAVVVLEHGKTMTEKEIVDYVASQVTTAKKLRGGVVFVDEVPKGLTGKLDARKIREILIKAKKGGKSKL
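Purified P. pyralis luciferase, 10 nM final, with Km-level 10 uM D-luciferin and 10 uM ATP in 50 mM Tris acetate pH 7.5, 10 mM Mg acetate, 0.01% Tween-20, 0.05% BSA; 6-point qHTS titration about 60 µM downward; luminescence read.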
ELG1 DNA repair – qHTS screen for small molecules that inhibit ELG1-dependent DNA repair in human embryonic kidney (HEK293T) cells expressing luciferase-tagged ELG1; HEK293T ELG1-luciferase reporter, luminescence, 16 h; DNA damage induced by 5-fluorouridine; Potency, µM (top dose mostly 46.1 µM), inactives show at the top dose activity change, negative = inhibition, usual class: inhibitors; hit rate 2.3% among 330,000; also: % is scaled to controls: 0 for no effect and ±100 for the full control effect; nearly all actives have a fitted effect of over 55% in size
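Luminescence from the luciferase reporter, measured 30 min after ONE-Glo reagent at room temperature, was the read-out. Beforehand, 2,000 cells per well were exposed for 16 hr at 37 °C to 5-fluorouridine together with compound or vehicle.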
SMN2 splice enh – qHTS Assay for Enhancers of SMN2 Splice Variant Expression; HEK293 SMN2-luciferase splicing reporter, luminescence, 30-36 h; Potency, µM (doses to about 46.1 µM), inactives show at the top dose activity change, positive = activation, most hits filed as activators; hit rate 2.8% among 210,000; also: % of control where 0% means no effect; nearly all actives have a fitted effect of over 55% in size
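HEK293 cells carry an SMN2 minigene-luciferase reporter in which exon 7 inclusion puts luciferase in frame. Cells were seeded at 2000 cells/well, attached for 10-12 hours, then exposed to compounds for 30-36 hours at 37C before ONE-Glo luminescence.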
Numbers without * were called inactive; ? = inconclusive; · = not tested or not shown; [ ] = remark or other dose. The list is not random: actives were taken first. Their share in the collection is about 9.2%. Calls follow the shape of the dose curve; as a rule, active = well fitted curve in the direction sought with a large enough effect; inconclusive = small, poorly fitted or top-dose-only effect, or another doubt; inactive = no such curve, though single readings can be large; an effect the other way counts as inactive or inconclusive. Potency is read from the fitted curve at half-maximal effect.

SMILES | NPC1 prom act | Rab9 prom act | ELG1 genotox | FLuc modulator | ELG1 DNA repair | SMN2 splice enh
Cc1c(NC(=O)c2ccco2)cccc1C(=O)NN1C(=O)c2ccccc2C1=O | -1.6% | -2.6% | 5.0% | -14.0% | 20.2% | 10.0%
CSCC[C@H](NC(=O)N1C[C@H]2C[C@@H](C1)c1cccc(=O)n1C2)C(=O)Nc1ccc(NC(C)=O)cc1 | -2.2% | 0.2% | 1.9% | 5.5% | 7.9% | ·
NC(=O)COC(=O)c1c2c(nc3ccccc13)CCCC2 | -5.7% | 6.2% | -9.7% | -4.0% | -0.5% | 2.2%
Cc1ccc(C)c(OCCSc2nnc(-c3cccnc3)n2N)c1 | 0.7% | 0.4% | -1.9% | -3.2% | -16.2% | -11.3%
OCCC1CN(Cc2nc3ccccc3s2)CCN1C1CCCC1 (stereo not given) | ? | -2.7% | -2.4% | -0.7% | 3.9% | 1.0%
CC(C)c1ccc(/C=N/Nc2cc(N3CCOCC3)nc(N3CCOCC3)n2)cc1 | 0.8% | -3.3% | -7.1% | 2.8% | ? | -2.9%
CC(C)(C)OC(=O)N1CCC(c2c(C(=O)NCCN3CCOCC3)cnn2-c2ccc(F)cc2F)CC1 | · | · | · | -1.3% | · | ·
COc1ccc(CNC(=O)c2cc(-c3ccncc3)nc3c(C)cc(C)cc23)cc1OC | -2.5% | -0.5% | -11.3% | ? | 23.1µM* | -2.9%
COc1ccc(NC(=O)c2coc3ccccc23)cc1OC | ? | ? | ? | 13.5µM* | ? | 20.2%
O=C(O)c1ccc(CSc2nc3ccccc3[nH]2)cc1 | 1.7% | -0.5% | 7.9% | 16.9µM* | 16.6% | ·
CC(C)CCNC(=O)CN1C(=O)COc2ccc(S(=O)(=O)N3CCOCC3)cc21 | · | · | · | -0.1% | · | 1.0%
COc1cccc(C(=O)Nc2cc(C(=O)NCCc3ccccc3)ccc2Cl)c1 | 9.2% | 13.4% | ? | -17.7% | 18.5% | 11.2µM*
COc1ccc(-c2cn3c(C)c(C(=O)Nc4cccc(C)n4)sc3n2)cc1 | 0.4% | 2.4% | -12.0% | 12µM* | ? | ?
Cc1ccc(O)c(NC(=O)C2CC(c3cccc(Br)c3)=NO2)c1 (stereo not given) | -6.3% | 3.1% | -4.8% | -1.9% | 8.9% | ·
CCOc1cccc2cc(-c3csc(NC(=O)CCC(=O)NCCN4CCCCC4C)n3)c(=O)oc12 (stereo not given) | ? | ? | ? | 10.7µM* | ? | 3.16µM*
O=C1N=c2ccccc2=C1c1sc(=S)n(CC2CCCO2)c1O (stereo not given) | -0.2% | -1.5% | -2.7% | -0.1% | 0.4% | -6.9%
COc1ccccc1OCC(=O)Nc1nc(C)c(C)s1 | 2.82µM* | 3.98µM* | ? | 8.49µM* | ? | ·
Cc1ccc(N=Nc2c(O)ccc3cc(S(=O)(=O)O)ccc23)cc1 | · | · | · | · | · | -5.5%[9.22 µM]
CCOc1ccc(/C=C2\SC(=S)N(C(C(=O)O)c3ccccc3)C2=O)cc1OC (stereo not given) | -0.8% | -11.2% | 1.9% | 19µM* | 0.0% | ·
Cc1ccc(NC(=O)CCn2cccc2)cc1F | -2.0% | -0.5% | 5.3% | 4.0% | ? | -6.7%
O=C(CSc1n[nH]c(-c2cccs2)n1)N1CCOCC1 | · | · | 0.9% | · | ? | ·
CCNC(=O)c1ccc(CSc2nc3ccccc3s2)cc1 | 6.1% | -0.9% | 10.7% | 5.36µM* | -0.6% | ·
FC(F)(F)c1cccc(Sc2cc(C(F)(F)F)nc(-c3ccccn3)n2)c1 | -0.5% | -1.9% | -9.6% | -4.3% | ? | -19.0%
Cc1sc(NC(=S)NC(=O)c2cccs2)nc1-c1ccc(C(C)C)cc1 | 1.5% | 8.1% | -0.1% | 4.3% | 11.1% | -1.0%
[O-][n+]1c2c(c3c4non(O)c4ccc31)CCCC2 | -1.8% | 1.0% | -23.7% | ? | 23.1µM* | -2.6%
SMILES | NPC1 prom act | Rab9 prom act | ELG1 genotox | FLuc modulator | ELG1 DNA repair | SMN2 splice enh
COC(=O)c1cc(NC(=O)CN(c2ccccc2)S(=O)(=O)N(C)C)ccc1Cl | · | · | · | 0.9% | · | 4.3%
COc1ccc(NC(=O)c2cc(C3CC3)nc3c2c(C)nn3-c2ccc(C)cc2)cc1OC | · | · | · | -1.6% | · | ·
O=C(N/N=C/c1coc2ccccc2c1=O)c1ccccc1 | -2.9% | -5.7% | -3.8% | 16.9µM* | -11.7% | -3.6%
Cc1ccc(C(=O)ON=C2CCN(c3ccc([N+](=O)[O-])cc3)CC2)cc1 | 0.1% | 6.5% | -1.0% | 10.7µM* | -2.6% | -5.5%
COc1ccc(NC(=O)c2cc(S(=O)(=O)N3CCOCC3)ccc2C)cc1S(=O)(=O)N1CCOCC1 | · | · | -1.2% | · | ? | ·
COc1ccc(C)cc1NC(=O)C1CCN(S(=O)(=O)c2cccc3cccnc23)CC1 | -2.3% | 0.4% | -9.9% | -4.8% | 23.1µM* | -15.0%
Cc1ccc(-c2nn(-c3ccccc3)cc2CN(C)C(=O)CCC(=O)O)cc1C | -1.8% | -2.5% | 11.9% | 19µM* | 20.6% | 5.3%
COc1cc(C(=O)NC(C)c2cnn(-c3ccccc3C)c2C)cc(OC)c1OC (stereo not given) | -2.7% | -3.1% | 6.5% | -10.6% | -2.6% | -11.7%
CCOC(=O)c1cc(-c2nnc(-c3ccc(Oc4ccccc4)cc3)o2)c(C)nc1C | -0.6% | -3.2% | -11.4% | -11.5% | 23.1µM* | -32.4%
COc1ccc(N=C2O/C(=C/c3sc(=S)n(CC4CCCO4)c3O)N=C2C#N)cc1 (stereo not given) | 12.5% | 6.7% | -7.8% | 2.39µM* | -4.9% | ·
C#CCN(C)CCCOc1ccc(Cl)cc1Cl | ? | ? | 15.7% | 13.5µM* | ? | 14.7%
CC(C)OC(=O)c1cccc(NC(=O)c2ccccc2)c1 | ? | ? | 13.7% | 13.5µM* | ? | ?
CC1CCN(CC(=O)Nc2ccc3c(c2)OCO3)CC1 | 12.4% | 14.9% | 5.8% | -9.6% | ? | ·
Cc1ccccc1OCCCSc1nc2ccccc2[nH]1 | 0.1% | 2.5% | 0.0% | 23.9µM* | -10.3% | ·
COc1ccc(-c2ccc(SCC(=O)N3CC(=O)Nc4ccccc43)nn2)cc1 | 25.1% | 28.1% | 2.5% | 3.01µM* | 26.9% | ·
O=C(CNC(=O)N1CC(=O)Nc2ccccc21)NCc1ccc(Cl)cc1 | 2.5% | -0.6% | 2.5% | 2.4% | -1.3% | ·
CCOC(=O)C1CCCN(C2=NC(=O)/C(=C/c3ccc(OC)cc3OC)S2)C1 (stereo not given) | -4.1% | -6.0% | -2.9% | ? | ? | ·
Cc1ccc(NC(=O)C2CCN(c3nc(-c4ccc(C(C)C)cc4)no3)CC2)c(Cl)c1 | · | · | · | 21.3µM* | · | ·
Cc1oc(-c2ccc(Cl)cc2)nc1CS(=O)CC(=O)NCc1ccc2c(c1)OCO2 (stereo not given) | 0.8% | 2.8% | 0.6% | -4.4% | ? | ·
Cc1cccc(NC(=O)c2ccc(N3CCCCC3)c([N+](=O)[O-])c2)n1 | 2.82µM* | 2µM* | ? | 4.78µM* | ? | 6.31µM*
N#CC(=C1CCCC1)c1nc(-c2ccccc2O)cs1 | 2.82µM* | 3.55µM* | 3.66µM* | 1.35µM* | ? | ?
CC(C)NS(=O)(=O)c1ccc(OCC(=O)Nc2cccc(F)c2)cc1 | 0.3% | 1.1% | -3.0% | 1.2% | 3.8% | 10.5%
Cc1cc(SCC(=O)NCc2ccccc2)nc(=O)[nH]1 | · | · | · | -2.2% | · | ·

Source: PubChem
